{"source": "PubChem BioAssay", "note": "Unmarked numbers belong to inactive results. The source made the active and inactive calls.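 How the source made its calls: active means z-score of at least 1.8 in each of two replicates, scored against plate mean and spread of sample wells; inactive means the rest.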"}
{"assay": "galactose survival enhancers in mitochondrial complex I cybrids – cell-based, galactose medium, ATP luminescence, primary screen (AID 1645843);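 further: positive z means more ATP and so rescue of galactose-driven cybrid death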", "conditions": "complex I mutant cybrid cells, 72 h, stronger effect = higher value"}
{"compound": "CCn1nc(CC(C)C)cc1C(=O)N1CCC(n2cc(C(C)(C)O)nn2)CC1", "z-score": -0.53}
{"compound": "Cc1nnc(NC(=O)N2CCCN(c3ccncc3C)CC2)s1", "z-score": -0.57}
{"compound": "COc1cc(OC2(C(=O)O)CCSCC2)ccc1CN1CCCNCC1", "z-score": -0.23}
{"compound": "CCC1CN(C(=O)c2cc(-c3cnn(C)c3)nc3c(C)cccc23)CCN1C", "note": "(centres undefined)", "z-score": -0.31}
{"compound": "CC[C@H](C)[C@H](N)C(=O)N1CCC(Cn2cc(C3CCCCC3)nn2)CC1", "z-score": -0.81}
{"compound": "Cc1cc(N2CCC(Cn3cc(CN)nn3)CC2)nc(-c2ccccc2O)n1", "z-score": -1.23}
{"compound": "Cc1cnc(NCCCn2ncc3ccccc32)nc1-c1cnn(C)c1", "z-score": 0.065}
{"compound": "CC(C)C1C(=O)N(C)CCN1C(=O)C1(C)CC1", "note": "(centres undefined)", "z-score": -0.54}
{"compound": "Cc1nn(C)cc1-c1ccnc(N2CCN(Cc3ccc(F)cc3)C(=O)C2)n1", "z-score": 0.865}
{"compound": "CC(CCCC(C)(C)O)NC/C=C/c1ccc(F)cc1", "note": "(centres undefined)", "z-score": -0.51}
{"compound": "Cn1ccnc1-c1ccccc1C(=O)N1CCN(Cc2cccc(F)c2)CC1", "z-score": 0.355}
{"compound": "COc1ccc(C(=O)N2CCNC(=O)C2Cc2ccccc2)cc1F", "note": "(centres undefined)", "z-score": -0.505}
{"compound": "CCCC(CCC)C(=O)N1CCC(n2cc(C3CC3)nn2)CC1", "z-score": -0.125}
{"compound": "COC(=O)c1ccccc1C(=O)N1CCNC(=O)C1Cc1ccccc1", "note": "(centres undefined)", "z-score": -0.485}
{"compound": "CCCC(C)c1nc2c(cnn2C(C)C(C)C)[nH]1", "note": "(centres undefined)", "z-score": -1.01}
{"compound": "CCCn1cnc(NC(=O)NC2CCN(Cc3ccccc3)CC2)n1", "z-score": 0.58}
{"compound": "Cc1nsc(NC(=O)N2CCC(C(=O)N3CCCC3)CC2)n1", "z-score": -0.375}
{"compound": "CC(C)(C)c1cn(CC2CCCN(C(=O)c3cn4cccnc4n3)C2)nn1", "note": "(centres undefined)", "z-score": 0.425}
{"compound": "NC(=O)NCc1cn(CC2CCN(C(=O)C3CCCCCC3)CC2)nn1", "z-score": -0.565}
{"compound": "CC(C)CN(C)Cc1cn(C2CCN(C3CCCCCC3)CC2)nn1", "z-score": -0.485}
{"compound": "CCCc1cn(C2CCN(C(=O)C(C)N3CCCC3)CC2)nn1", "note": "(centres undefined)", "z-score": -0.35}
{"compound": "Cc1ccccc1-c1noc(C2CC(C(C)C)=NO2)n1", "note": "(centres undefined)", "z-score": 1.73}
{"compound": "Cc1nsc(NC(=O)N2CCCCC2c2cccc(F)c2)n1", "note": "(centres undefined)", "z-score": -0.55}
{"compound": "Cc1cc(C)c(CNC(C)CCC(C)C)c(C)c1CO", "note": "(centres undefined)", "z-score": 0.435}
{"compound": "Cc1nn(C)c(C)c1-c1ccnc(NCCc2nc(-c3ccccn3)no2)n1", "z-score": -0.395}
{"compound": "COc1ccc(-c2nc(N)nc(Nc3ccc(C)cc3)n2)cc1F", "z-score": -0.745}
{"compound": "Cc1nn(C)c(C)c1-c1ccnc(NCC(C)Oc2cccnc2)n1", "note": "(centres undefined)", "z-score": 1.26}
{"compound": "Cc1cc(C)n(CC(C)n2cnc3sc4c(c3c2=O)CCCCC4)n1", "note": "(centres undefined)", "z-score": "2.45 (active)"}
{"compound": "CN1CCN(C2CCCCCC2)CC1CCO", "note": "(centres undefined)", "z-score": -0.575}
{"compound": "Cn1nccc1NC(=O)Cn1ccc(-c2cnn(-c3ccccc3F)c2)n1", "z-score": -0.815}
{"compound": "CC(C)CN1CCC(CNCc2ccc(C#CC(C)(C)O)s2)CC1", "z-score": -1.05}
{"compound": "CCN(C(=O)c1cc(-c2cnc(C(C)C)nc2)nc2cc(F)ccc12)C(C)C", "z-score": -0.47}
{"compound": "CC(C)c1nc(Cn2cnc3sc4c(c3c2=O)CCCC4)cs1", "z-score": 1.35}
{"compound": "CCC(C)(C)NCc1c(C)cc(C)c(CO)c1C", "z-score": -0.525}
{"compound": "CCCCc1cc(=O)[nH]c(-c2ccc(CN3CCC(F)(F)CC3)cc2)n1", "z-score": 0.255}
{"compound": "O=C(CCn1cnnn1)N1CCc2[nH]nc(-c3ccc4c(c3)OCO4)c2C1", "z-score": 0.465}
{"compound": "O=c1c2c3c(sc2ncn1CCF)CCCCC3", "z-score": -0.535}
{"compound": "CC(C)Cc1cn(C2CCN(C(=O)CC3CCCCCC3)CC2)nn1", "z-score": "2.74 (active)"}
{"compound": "COc1cccc(OC)c1-c1noc(CCN2C(=O)COc3ccccc32)n1", "z-score": 1.39}
